Records with an inconclusive call do not appear. The source made the active and inactive calls. Unless noted, calls follow the shape of the full dose curve.
Assays:
[1] = Nuclear factor erythroid 2-related factor 2/antioxidant responsive element (Nrf2/ARE) small molecule agonists: qHTS cell viability counter screen in human keratinocytes (AID 1919968; active = well fitted curve in the direction sought with a large enough effect in the repeat runs; an effect the other way counts as inactive or inconclusive; also: nearly all actives have a fitted effect of over 55% in size)
Summary of the method: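 In human HaCaT keratinocytes stably expressing an ARE-driven luciferase, compound exposure lasted 23 h at 37 C under 5% CO2. Viable cells are quantified with a protease-based fluorogenic reagent (CellTiter-Fluor) read 1 h after addition.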

[2] = Nuclear factor erythroid 2-related factor 2/antioxidant responsive element (Nrf2/ARE) small molecule agonists: luciferase reporter gene qHTS assay in human keratinocytes (AID 1919969); also: nearly all actives have a fitted effect of over 35% in size
[3] = biological target: Gonadotropin-releasing hormone receptor (Homo sapiens) (UniProt P30968); assay: Human gonadotropin-releasing hormone receptor (GnRHR) small molecule agonists, calcium flux assay in GnRHR-HEK293 cells (AID 1920063); also: nearly all actives have a fitted effect of over 35% in size
Gonadotropin-releasing hormone receptor (Homo sapiens), sequence (P30968 whole entry, looked up): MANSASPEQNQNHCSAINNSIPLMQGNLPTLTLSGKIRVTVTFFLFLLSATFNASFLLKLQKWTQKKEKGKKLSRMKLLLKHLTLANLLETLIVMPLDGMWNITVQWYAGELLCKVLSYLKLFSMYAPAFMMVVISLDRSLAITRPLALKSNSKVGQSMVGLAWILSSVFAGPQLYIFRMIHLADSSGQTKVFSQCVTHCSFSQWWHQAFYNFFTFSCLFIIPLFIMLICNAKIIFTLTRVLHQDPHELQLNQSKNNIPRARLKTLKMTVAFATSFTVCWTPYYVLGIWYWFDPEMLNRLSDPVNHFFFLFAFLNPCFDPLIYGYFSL
Summary of the method: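 Intracellular calcium rise is the read-out: engineered human GnRHR HEK293 cells, dye-loaded, are exposed to DMSO-dissolved compounds and fluorescence at Ex/Em 480/540 is tracked for 3 min.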

[4] = biological target: KiSS-1 receptor (Homo sapiens) (UniProt Q969F8); assay: Human kisspeptin (KISS1R) small molecule agonists, calcium flux assay in KISS1R-HEK293 cells (AID 1920064; active = well fitted curve in the direction sought with a large enough effect in the repeat runs; an effect the other way counts as inactive or inconclusive)
KiSS-1 receptor (Homo sapiens), sequence (Q969F8 whole entry, looked up): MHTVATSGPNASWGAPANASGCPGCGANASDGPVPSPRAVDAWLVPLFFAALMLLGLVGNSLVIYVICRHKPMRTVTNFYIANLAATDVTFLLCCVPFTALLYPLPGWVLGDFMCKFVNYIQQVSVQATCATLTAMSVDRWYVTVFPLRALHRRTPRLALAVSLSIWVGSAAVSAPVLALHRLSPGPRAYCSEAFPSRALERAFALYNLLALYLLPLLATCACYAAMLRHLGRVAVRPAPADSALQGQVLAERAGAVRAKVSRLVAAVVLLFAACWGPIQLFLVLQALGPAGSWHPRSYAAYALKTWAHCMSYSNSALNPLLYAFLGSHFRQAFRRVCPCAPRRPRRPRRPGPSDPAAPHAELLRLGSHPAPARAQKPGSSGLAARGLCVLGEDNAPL
Summary of the method: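 Concentration-response testing used 15 concentrations in triplicate on human KISS1R-expressing HEK293 cells. Calcium-dependent fluorescence (Ex/Em 480/540) was followed kinetically for 3 min after compound transfer.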

[5] = G protein-coupled receptor (GPCR) small molecule agonists, calcium flux assay: HEK293 wild type cell line counter screen (AID 1920065)
Summary of the method: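 Fluorescence intensity signals activation. After overnight (18 h) culture and a 1 h calcium dye load at 37 C, compounds are added by pin tool and the plate read at 480/540 nm for 3 min in 1 s steps.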

[6] = p53 small molecule agonists, cell-based qHTS assay with human liver microsomes (AID 1963577);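 also: p53 response element beta-lactamase reporter cells with liver microsomes plus NADPH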
Summary of the method: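 Reporter activation was measured by LiveBLAzer fluorescence intensity in p53RE-bla cells, which had been exposed to compounds for 16 h at 37 C alongside 0.5 mg/mL human liver microsomes and 0.5 mg/mL NADPH (final concentrations).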

[7] = p53 small molecule agonists, cell-based qHTS assay with rat liver microsomes (AID 1963578)
Summary of the method: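 Compound in DMSO added to p53RE-bla cells 5 h post-plating; rat microsomes/NADPH 0.5 mg/mL final; 16 h, 37 C; LiveBLAzer 2 h RT.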

[8] = p53 small molecule agonists, cell-based qHTS assay with human liver microsomes: qHTS cell viability counter screen (AID 1963579); also: nearly all actives have a fitted effect of over 45% in size
Summary of the method: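 HLM-supplemented (0.5 mg/mL final) and NADPH-supplemented (0.5 mg/mL final) p53RE-bla cultures, 4,000 cells per well, were dosed with compounds in DMSO for 16 h at 37 C; luminescent ATP detection (CellTiter-Glo, 30 min, room temperature) quantified surviving cells.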

[9] = p53 small molecule agonists, cell-based qHTS assay with rat liver microsomes: qHTS cell viability counter screen (AID 1963580); also: nearly all actives have a fitted effect of over 45% in size
Summary of the method: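 Rat liver microsome (0.5 mg/mL final) and NADPH (0.5 mg/mL final) co-incubation with compounds for 16 h at 37 C on HCT-116 p53RE-bla cells; cytotoxicity taken from intracellular ATP luminescence.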

[10] = p53 small molecule agonists, cell-based qHTS assay: qHTS cell viability counter screen (AID 1963581); also: nearly all actives have a fitted effect of over 45% in size
Summary of the method: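 Luminescence from CellTiter-Glo, reflecting ATP content, serves as the cytotoxicity measure; it is taken after the 2 h reporter substrate step in HCT-116 p53RE-bla cells dosed for 16 h at 37 C.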

[11] = p53 small molecule agonists, cell-based qHTS assay (AID 1963582; active = well fitted activation curve with a large enough effect in the signal ratio in the repeat runs, not every such curve was filed as active; the % refers to the signal ratio)
Summary of the method: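 After plating, p53RE-bla cells sat 5 h in the incubator; compounds or DMSO vehicle were pinned in; a 16 h incubation at 37 C followed; FRET substrate was added and, 2 h later at RT, fluorescence was measured.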

[12] = biological target: 5-hydroxytryptamine receptor 2A (Homo sapiens) (UniProt P28223); assay: 5-hydroxytryptamine receptor 2A (HTR2A) small molecule antagonists, cell-based qHTS assay (AID 1963586); also: nearly all actives have a fitted effect of over 45% in size
5-hydroxytryptamine receptor 2A (Homo sapiens), sequence (P28223 whole entry, looked up): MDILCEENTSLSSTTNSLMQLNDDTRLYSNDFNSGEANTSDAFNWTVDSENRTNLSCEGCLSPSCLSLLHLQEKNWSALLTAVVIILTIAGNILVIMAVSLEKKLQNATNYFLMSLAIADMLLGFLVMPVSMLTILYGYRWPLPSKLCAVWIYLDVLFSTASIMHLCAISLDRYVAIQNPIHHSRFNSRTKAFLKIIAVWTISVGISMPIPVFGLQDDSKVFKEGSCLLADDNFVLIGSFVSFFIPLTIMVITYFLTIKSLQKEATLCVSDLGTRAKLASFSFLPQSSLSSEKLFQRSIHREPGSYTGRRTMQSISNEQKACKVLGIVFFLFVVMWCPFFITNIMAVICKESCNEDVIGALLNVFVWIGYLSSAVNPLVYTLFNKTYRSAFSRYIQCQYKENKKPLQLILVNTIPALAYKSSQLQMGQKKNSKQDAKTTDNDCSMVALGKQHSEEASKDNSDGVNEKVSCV
Summary of the method: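 CHO cells stably expressing human HTR2A were plated for 18 h at 37 C, then loaded with calcium dye for 1 h. Compounds were preincubated 5 min at room temperature before DOI (4 nM solution) was added. Kinetic fluorescence was read for 3 min.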

[13] = biological target: 5-hydroxytryptamine receptor 2A (Homo sapiens) (UniProt P28223); assay: 5-hydroxytryptamine receptor 2A (HTR2A) small molecule agonists, cell-based qHTS assay (AID 1963587); also: nearly all actives have a fitted effect of over 30% in size
Summary of the method: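 Kinetic calcium-flux fluorescence (2 min, 1 sec intervals) after compound addition in agonist mode. HTR2A-CHO cells were cultured 18 h, then dye-loaded 1 h at 37 C.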

[14] = biological target: Muscarinic acetylcholine receptor M1 (Homo sapiens) (UniProt P11229); assay: Cholinergic receptor muscarinic 1 (CHRM1) small molecule antagonists, cell-based qHTS assay (AID 1963588); also: nearly all actives have a fitted effect of over 40% in size
Muscarinic acetylcholine receptor M1 (Homo sapiens), sequence (P11229 whole entry, looked up): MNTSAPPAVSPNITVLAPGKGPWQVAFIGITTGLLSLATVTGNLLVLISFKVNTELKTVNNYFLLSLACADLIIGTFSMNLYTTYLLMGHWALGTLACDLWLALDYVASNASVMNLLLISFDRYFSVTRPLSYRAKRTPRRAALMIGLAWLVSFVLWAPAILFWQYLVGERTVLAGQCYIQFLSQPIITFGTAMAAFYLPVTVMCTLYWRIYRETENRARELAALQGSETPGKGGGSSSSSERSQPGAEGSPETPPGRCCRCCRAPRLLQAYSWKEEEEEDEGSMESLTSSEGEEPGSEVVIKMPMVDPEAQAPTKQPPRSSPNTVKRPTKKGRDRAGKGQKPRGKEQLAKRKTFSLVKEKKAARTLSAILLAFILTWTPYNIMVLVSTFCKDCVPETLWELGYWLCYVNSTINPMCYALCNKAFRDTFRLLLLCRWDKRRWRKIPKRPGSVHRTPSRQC
Summary of the method: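 Compounds were tested at 15 concentrations in three independent runs. Dye-loaded CHRM1-CHO cells were exposed 5 min at room temperature before stimulation by acetylcholine added at 50nM. Intracellular calcium was read kinetically on FDSS for 3 min.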

[15] = biological target: Muscarinic acetylcholine receptor M1 (Homo sapiens) (UniProt P11229); assay: Cholinergic receptor muscarinic 1 (CHRM1) small molecule agonists, cell-based qHTS assay (AID 1963589); also: nearly all actives have a fitted effect of over 35% in size
Summary of the method: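 Fluorescent calcium dye reports M1 activation in stably transfected CHO cells. Compounds, 15 concentrations, added after 1 h dye loading at 37 C; kinetic reading at 1 sec intervals.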

[16] = cAMP Responsive Elements (CRE) small molecule agonists, cell-based qHTS assay (AID 1963590)
Summary of the method: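 Compound exposure lasted 3 h at 37 C/5% CO2 in CRE-bla HEK 293T cells grown in assay medium with 10% dialyzed FBS and 25 mM HEPES. Reporter signal came from LiveBLAzer B/G FRET substrate, 2 h, room temperature.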

[17] = cAMP Responsive Elements (CRE) small molecule antagonists, cell-based qHTS assay (AID 1963591; active = well fitted inhibition curve with a large enough effect in the signal ratio in the repeat runs, not every such curve was filed as active; the % refers to the signal ratio)
Summary of the method: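 Stimulation used NKH477 at a final 0.25 uM for 3 h in compound-treated CRE-bla HEK293T cells, seeded 18 h beforehand. Reporter activity was measured with LiveBLAzer B/G FRET substrate after 2 h at room temperature.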

[18] = biological target: Beta-2 adrenergic receptor (Homo sapiens) (UniProt P07550); assay: Adrenergic beta2 receptor (ADRB2) small molecule antagonists, cell-based qHTS assay (AID 1963592); also: series mostly up to about 92 µM; nearly all actives have a fitted effect of over 50% in size
Beta-2 adrenergic receptor (Homo sapiens), sequence (P07550 whole entry, looked up): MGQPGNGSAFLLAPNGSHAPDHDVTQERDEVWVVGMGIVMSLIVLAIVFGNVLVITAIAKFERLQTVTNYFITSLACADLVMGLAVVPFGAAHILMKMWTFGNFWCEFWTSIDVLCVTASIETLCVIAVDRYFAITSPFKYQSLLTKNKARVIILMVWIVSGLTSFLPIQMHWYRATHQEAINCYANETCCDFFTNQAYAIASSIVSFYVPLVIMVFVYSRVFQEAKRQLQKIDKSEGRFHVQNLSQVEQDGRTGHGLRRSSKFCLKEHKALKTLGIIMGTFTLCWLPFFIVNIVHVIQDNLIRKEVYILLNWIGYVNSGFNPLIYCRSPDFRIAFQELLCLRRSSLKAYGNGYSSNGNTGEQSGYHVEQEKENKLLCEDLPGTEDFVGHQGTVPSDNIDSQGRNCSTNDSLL
Summary of the method: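 Assay format: CHO-ADRB2 cells, 18-20hr seeding at 37C/5% CO2, then compound plus 1nM isoproterenol agonist mix for 0.5hr RT. Homogeneous time-resolved fluorescence cAMP detection after 1hr, expressed as 665/615 nm ratio.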

[19] = biological target: D(2) dopamine receptor (Homo sapiens) (UniProt P14416); assay: Dopamine D2 receptor (DRD2) small molecule agonists, cell-based qHTS assay (AID 1963594); also: nearly all actives have a fitted effect of over 35% in size
D(2) dopamine receptor (Homo sapiens), sequence (P14416 whole entry, looked up): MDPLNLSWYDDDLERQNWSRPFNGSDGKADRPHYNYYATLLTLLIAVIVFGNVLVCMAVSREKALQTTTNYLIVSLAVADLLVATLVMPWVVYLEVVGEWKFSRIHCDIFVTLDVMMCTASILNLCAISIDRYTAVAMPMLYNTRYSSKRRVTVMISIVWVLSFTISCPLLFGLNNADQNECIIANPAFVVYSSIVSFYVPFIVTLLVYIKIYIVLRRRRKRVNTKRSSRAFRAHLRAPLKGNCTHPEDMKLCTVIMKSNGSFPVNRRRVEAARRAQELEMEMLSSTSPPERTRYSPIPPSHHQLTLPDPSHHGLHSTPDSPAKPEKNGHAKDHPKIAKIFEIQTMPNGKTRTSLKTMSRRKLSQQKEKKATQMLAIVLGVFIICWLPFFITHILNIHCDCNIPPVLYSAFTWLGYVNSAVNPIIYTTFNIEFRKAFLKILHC
Summary of the method: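 cAMP accumulation in DRD2-HEK293 cells measured by HTRF after 1 h detection; compounds added 10 min before NKH477 (200nM […]) forskolin-analogue stimulation, 30 min at room temperature, with Ro20-1724 present at 0.1 mM final.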

[20] = biological target: D(2) dopamine receptor (Homo sapiens) (UniProt P14416); assay: Dopamine D2 receptor (DRD2) small molecule antagonists, cell-based qHTS assay (AID 1963595; active = well fitted inhibition curve with a large enough effect in the signal ratio in the repeat runs, with a control signal flat; the % refers to the signal ratio)
Summary of the method: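 Antagonism was scored as restored cAMP in HEK293-DRD2 cells. These cells were stimulated with 200 nM NKH477 and 12 nM quinpirole for 30 min at room temperature, in the presence of 0.1 mM Ro20-1724.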

Measured: Potency

Cc1cc(C)cc([N+](=O)[O-])c1
inactive: [1] | [2] | [3] | [4] | [5] | [6] | [7] | [8] | [9] | [10] | [11] | [12] | [13] | [14] | [15] | [16] | [17] | [18] | [19] | [20]

ON=C1CCCC1
inactive: [1] | [2] | [3] | [4] | [5] | [6] | [7] | [8] | [9] | [10] | [11] | [12] | [13] | [14] | [15] | [16] | [17] | [18] | [19] | [20]

CC(N)CCCC(C)(C)O (stereo not given)
inactive: [1] | [2] | [3] | [4] | [5] | [6] | [7] | [8] | [9] | [10] | [11] | [12] | [13] | [14] | [15] | [16] | [17] | [18] | [19] | [20]

CC(C)(C)NCCNC(C)(C)C
inactive: [1] | [2] | [3] | [4] | [5] | [6] | [7] | [8] | [9] | [10] | [11] | [12] | [13] | [14] | [15] | [16] | [17] | [18] | [19] | [20]

C=CCOc1c(Br)cc(Br)cc1Br
inactive: [1] | [2] | [3] | [4] | [5] | [6] | [7] | [8] | [9] | [10] | [11] | [12] | [13] | [14] | [15] | [16] | [17] | [18] | [19] | [20]

CCC(C)C(=O)OC (stereo not given)
inactive: [1] | [2] | [3] | [4] | [5] | [6] | [7] | [8] | [9] | [10] | [11] | [12] | [13] | [14] | [15] | [16] | [17] | [18] | [19] | [20]
